Rows were chosen to be rich in hits. Some 15% of all compounds tested hit in one or more screens of this group.
RORgamma inh: inhibitors of mouse ROR gamma transcriptional activity; P51450; actives 5.4% (n = 310,000); Potency, µM (titrated, usually from 53.6 µM), for the others: top-dose activity change, negative = inhibition, actives largely listed as inhibitors; Drosophila S2 Gal4-RORgamma UAS-luciferase reporter, 20 h; further: nearly all actives have a fitted effect of over 60% in size
Target sequence (P51450 whole entry, looked up, the tested form may be a part): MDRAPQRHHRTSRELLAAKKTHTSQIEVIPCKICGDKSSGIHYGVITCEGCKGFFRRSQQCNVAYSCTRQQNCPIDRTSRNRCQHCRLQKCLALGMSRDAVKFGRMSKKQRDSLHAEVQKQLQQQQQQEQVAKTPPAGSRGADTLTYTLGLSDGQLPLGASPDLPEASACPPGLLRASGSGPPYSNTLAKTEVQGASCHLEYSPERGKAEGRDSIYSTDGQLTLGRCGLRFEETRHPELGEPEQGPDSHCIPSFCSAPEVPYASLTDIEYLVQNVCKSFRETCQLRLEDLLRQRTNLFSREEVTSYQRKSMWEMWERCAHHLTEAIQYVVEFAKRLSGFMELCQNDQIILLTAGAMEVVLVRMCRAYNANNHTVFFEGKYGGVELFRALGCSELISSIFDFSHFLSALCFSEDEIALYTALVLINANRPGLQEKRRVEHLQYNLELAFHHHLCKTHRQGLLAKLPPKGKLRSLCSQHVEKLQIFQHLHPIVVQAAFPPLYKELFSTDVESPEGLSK
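Stably transfected Drosophila Schneider cells are the test system, with ROR gamma fused to Gal4 and luciferase under UAS control; luminescence is read after 20 hr of 700 uM copper sulfate induction at ambient temperature.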
ELG1 repair inh: blocks ELG1-dependent DNA repair in HEK293T cells | AID 504467 | HEK293T ELG1-luciferase reporter, luminescence, 16 h; DNA damage induced by 5-fluorouridine | actives 2.3% (n = 330,000) | Potency, µM (highest dose often 46.1 µM), without a hit: at the highest dose activity change, negative = inhibition, hits mostly inhibitors; further: nearly all actives have a fitted effect of over 55% in size
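Overnight (16 hr) co-exposure of 2,000 cells/well to 5-fluorouridine and compound at 37 °C preceded detection. Luciferase was quantified via ONE-Glo luminescence; loss of signal denotes inhibition.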
ALOX12 inh: inhibitors of human 12S-lipoxygenase ALOX12. P18054. AID 1671190. purified 12hLO, xylenol orange hydroperoxide absorbance. actives 1.1% (n = 580,000). Potency, µM (highest dose often 108 µM), for inactives: at the top dose activity change, negative = inhibition, hits mostly inhibitors
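Purified human 12hLO at 150 nM in 25 mM Hepes, 0.01% Triton X-100, pH 7.0, preincubated 15 min at room temperature with compound. Reaction started with 40 uM arachidonic acid, 30 min at room temperature. Hydroperoxide measured by Fe-xylenol orange, 573/405 nm absorbance ratio.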
TDP1 cell noCPT: qHTS for Inhibitors of human tyrosyl-DNA phosphodiesterase 1 (TDP1): qHTS in cells in absence of CPT. actives 15% (n = 420,000). Potency, µM (doses to about 46.2 µM), without a hit: at the highest dose activity change, negative = growth inhibition, usual class: inhibitors. DT40 Tdp1-/- hTDP1 cells, no CPT, ATP luminescence, 48 h; further: nearly all actives have a fitted effect of over 55% in size
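Stably hTDP1-transfected Tdp1-null chicken DT40 cells were treated with library compounds minus camptothecin and grown for at least 48 hr at 37 °C, after which cellular ATP was quantified by luminescence.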
DT40 TDP1 CPT: DT40-hTDP1 cell growth loss with CPT. chicken DT40 Tdp1-/-;hTDP1 cells + 20 nM CPT, ATP luminescence, 48 h. Potency, µM (series often up to 46.2 µM), without a hit: top-dose activity change, negative = growth inhibition, most hits filed as inhibitors. actives 12% (n = 420,000); further: nearly all actives have a fitted effect of over 55% in size
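Cell growth measured by CellTiter-Glo luminescence after a minimum 48 h, 37 C compound exposure with 20 nM CPT in Tdp1-knockout DT40 cells stably expressing hTDP1, seeded 400/well; qHTS titration format.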
VP16 counter: inhibits Gal4-VP16 luciferase reporter, ROR gamma counter-screen; Drosophila S2 Gal4-VP16 UAS-luciferase, luminescence, 20 h; Potency, µM (top dose mostly 53.6 µM), without a hit: at the highest dose activity, negative = inhibition, usual class: inhibitors; actives 3.5% (n = 310,000); AID 2546;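 further: Gal4-VP16 expression switched on by copper sulfate through the metallothionein promoter; nearly all actives have a fitted effect of over 50% in size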
Starred values were filed as active, the others as inactive; [ ] = dose if it differs, or a comment. The call rests on the fitted dose curve; in most records, active means well fitted curve in the direction sought with a large enough effect; inconclusive means small, poorly fitted or top-dose-only effect, or another doubt; inactive means no such curve, though single readings can be large; an effect the other way counts as inactive or inconclusive. On the % scale 0 is the no-effect control and ±100 the full control effect; potency means the concentration at half of the fitted maximal effect.

What do the screens show for `N#Cc1ccc(CN2CC3(Cc4ccccc4C(=O)N3)C2)cc1`?
ALOX12 inh: 13%[6.33 µM]

How did CCS(=O)(=O)N1CCC(Cc2nncn2C)C1 (configuration not stated) do in these assays?
ALOX12 inh: 0%

Results for Cc1onc(-c2ccccc2)c1C(=O)N1CCN(c2ncccc2C(F)(F)F)CC1 ?
RORgamma inh: 3%; ELG1 repair inh: -7%; ALOX12 inh: -2%; TDP1 cell noCPT: inconclusive; DT40 TDP1 CPT: 23µM*; VP16 counter: -8%

How did CS(=O)(=O)c1ccc(CC(=O)N2CCCC(c3cccc(C(=O)O)c3)C2)cc1 (configuration not stated) do in these assays?
ALOX12 inh: -1%

Results for Cc1ccc(S(=O)(=O)N2CCCCC2)cc1NC(=O)CN1CCCC1c1cccs1 (configuration not stated) ?
ALOX12 inh: 8%; TDP1 cell noCPT: -24%; DT40 TDP1 CPT: -25%

How did Cc1cccc(C)c1Nc1ncnc(N)c1[N+](=O)[O-] do in these assays?
RORgamma inh: inconclusive; ELG1 repair inh: 15%; ALOX12 inh: -20%; TDP1 cell noCPT: -15%; DT40 TDP1 CPT: 0%; VP16 counter: -9%

What do the screens show for `OCC1OC(n2cnc3c(NCc4ccco4)ncnc32)C(O)C1O` (configuration not stated)?
RORgamma inh: 0%; ALOX12 inh: -9%; TDP1 cell noCPT: 2.1µM*; DT40 TDP1 CPT: 2.3µM*; VP16 counter: -7%

Results for O=C1COc2ccc(-c3cc(-c4ccccc4)c4c(n3)-c3ccccc3OC4)cc2N1 ?
ALOX12 inh: -21%; TDP1 cell noCPT: 9.2µM*; DT40 TDP1 CPT: 13µM*

How did O=c1c(-c2cc(-c3ccc(Cl)cc3)nc3c2COc2ccccc2-3)coc2ccccc12 do in these assays?
ALOX12 inh: -25%; TDP1 cell noCPT: -6%; DT40 TDP1 CPT: -24%

Results for O=C(NNc1nc(-c2ccccc2)cs1)c1cccs1 ?
RORgamma inh: 7.9µM*; ELG1 repair inh: 17%; ALOX12 inh: -9%; TDP1 cell noCPT: 23µM*; DT40 TDP1 CPT: inconclusive; VP16 counter: inconclusive

What do the screens show for `CCCOc1ccc(CNC(=S)N/N=C/c2ccc([N+](=O)[O-])cc2)cc1`?
RORgamma inh: 1.3µM*; ELG1 repair inh: 22%; ALOX12 inh: 0%; TDP1 cell noCPT: 21µM*; DT40 TDP1 CPT: inconclusive; VP16 counter: 1.6µM*

Results for Cn1c(=O)c2c(nc(CN3CCN(CCO)CC3)n2CCCO)n(C)c1=O ?
ALOX12 inh: -12%

How did Cc1ccc(NC(=O)C(Cc2ccccc2)n2cccc2)c(C)c1 (configuration not stated) do in these assays?
ALOX12 inh: -9%; TDP1 cell noCPT: 15µM*; DT40 TDP1 CPT: 15µM*

What do the screens show for `O=c1c2c(C(F)(F)F)cc(C(F)(F)F)nc2[nH]n1-c1ccccc1`?
RORgamma inh: 25%; ELG1 repair inh: 26µM*; ALOX12 inh: inconclusive; TDP1 cell noCPT: inconclusive; DT40 TDP1 CPT: 14µM*; VP16 counter: -4%

What do the screens show for `CCOC(=O)C1=C(C)N=C2c3ccccc3C(=O)C2C1c1ccc(Cl)cc1` (configuration not stated)?
RORgamma inh: 36%; ELG1 repair inh: 21µM*; ALOX12 inh: inconclusive; TDP1 cell noCPT: inconclusive; DT40 TDP1 CPT: inconclusive; VP16 counter: 1%

Results for Cc1cc(C(=O)Nc2ccc(Cl)cc2)c2c(C)nn(-c3ccccc3)c2n1 ?
ALOX12 inh: -24%; TDP1 cell noCPT: inconclusive; DT40 TDP1 CPT: 9.2µM*

Results for CC1=C[C@@H](CNS(=O)(=O)c2ccccc2)[C@H](C(C)C)C[C@H]1CC(=O)NCCN(C)C ?
ALOX12 inh: 21%

Results for CCn1cc(CCC(=O)NCCN2CCOCC2)c2ccccc21 ?
RORgamma inh: 0%; ELG1 repair inh: 7%; ALOX12 inh: 5%; TDP1 cell noCPT: 8%; DT40 TDP1 CPT: -4%; VP16 counter: -7%

Results for CN(Cc1ccsc1)C1CCOc2ccccc21 (configuration not stated) ?
ALOX12 inh: 31%[176 µM]

How did COc1cccc(Nc2sc(C(=O)c3ccc(F)cc3)c(N)c2C(=O)NCc2ccc(C)cc2)c1 do in these assays?
ALOX12 inh: inconclusive; TDP1 cell noCPT: 5.2µM*; DT40 TDP1 CPT: 4.1µM*

Results for Cc1ccccc1S(=O)(=O)Cc1ccc(C(=O)N2CCN(c3ccc(F)cc3)CC2)o1 ?
RORgamma inh: inconclusive; ELG1 repair inh: inconclusive; ALOX12 inh: -12%; TDP1 cell noCPT: inconclusive; DT40 TDP1 CPT: 16µM*; VP16 counter: 3%

Results for C=CCn1c(O)c(N=Nc2ccccc2O)c2ccccc21 ?
ELG1 repair inh: -29%; ALOX12 inh: inconclusive; TDP1 cell noCPT: 18µM*; DT40 TDP1 CPT: inconclusive

How did COc1cccc(-c2nc(-c3ccc4c(c3)NC(=O)CO4)cs2)c1 do in these assays?
RORgamma inh: 32%; ELG1 repair inh: inconclusive; ALOX12 inh: inconclusive; TDP1 cell noCPT: 5.2µM*; DT40 TDP1 CPT: 8.2µM*; VP16 counter: inconclusive

Results for OCCNCc1ccc(-c2ccccc2)o1 ?
ALOX12 inh: -7%

What do the screens show for `O=c1[nH]c(/C(=N\O)c2ccccc2)no1`?
RORgamma inh: inconclusive; ELG1 repair inh: inconclusive; ALOX12 inh: 64%; TDP1 cell noCPT: 15µM*; DT40 TDP1 CPT: inconclusive; VP16 counter: inconclusive

What do the screens show for `COc1ccccc1CNC[C@H]1Cn2c(-c3ccccc3)cnc2CO1`?
ALOX12 inh: 39%[176 µM]

Results for COc1ccc(-c2c(C)nn3c2NC(=O)CCC3=O)cc1S(=O)(=O)Nc1cccc2c1CCCC2 ?
ALOX12 inh: -10%

Results for O=S(=O)(c1ccccc1)N1CCN(S(=O)(=O)c2ccccc2)CC1 ?
TDP1 cell noCPT: -1%; DT40 TDP1 CPT: 17%

What do the screens show for `Cc1noc2nc(C(C)C)cc(C(=O)NC3CCCc4c3[nH]c3ccccc43)c12` (configuration not stated)?
ALOX12 inh: 32µM*

What do the screens show for `CCN(CC)CCNc1nc(SC)nc2sc3c(c12)CCN(C)C3`?
RORgamma inh: -13%; ELG1 repair inh: -3%; ALOX12 inh: -9%; TDP1 cell noCPT: inconclusive; DT40 TDP1 CPT: -3%; VP16 counter: -7%
